In the library only some 2.8% were active in any assay of this set; here they are far more common.
HEK293 viab = reduces viability of HEK-293 SNCA reporter cells. Potency, µM (doses to about 57.1 µM), actives largely listed as cytotoxic. actives 0.12% (n = 150,000). HEK-293-SNCA-luc viability, GF-AFC fluorescence, 24 h; note: nearly all actives have a fitted effect of over 30% in size
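HEK-293-SNCA-luc cells (1500/well) plated 24 h, then exposed 24 h to a dilution series; GF-AFC added 30 min at 37C, fluorescence 405/540 nm; normalised to medium-only and DMSO wells, Hill fit.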
IP6K1 inhibitor = blocks human inositol hexakisphosphate kinase 1; IP6K1 kinase, ADP-Glo luminescence, 2 h; hits give low values; activity change, % (series mostly up to about 58 µM); Q92551; actives 0.81% (n = 140,000); AID 1645851; in the data active = activity change below about -25%
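ADP-Glo luminescence measures ADP made by human IP6K1 during a 2 h RT reaction with ATP/IP6 (mix at 1.3 mM/130 uM); top library doses 57.5 and 19.1 uM final.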
SNCA expr inhib = inhibitors of alpha-synuclein (SNCA) gene expression | Potency, µM (doses to about 57.2 µM), hits mostly inhibitors | actives 0.17% (n = 140,000) | HEK-293 SNCA-luciferase knock-in, luminescence, 24 h | AID 1671194; note: nearly all actives have a fitted effect of over 45% in size
KDM5B inh = inhibitors of human KDM5B histone demethylase; Q9UGL1; KDM5B demethylase, FDH-coupled NADH fluorescence (FDH is formaldehyde dehydrogenase); Potency, µM (highest dose often 57.7 µM), actives largely listed as inhibitors; actives 2.6% (n = 220,000); note: nearly all actives have a fitted effect of over 70% in size
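Coupled FDH/NAD⁺ fluorescence readout. KDM5BΔAP 200 nM final; compound titration, 10 min RT preincubation; substrate mix 12.5 µM H3K4me3, 25 µM 2-OG, 50 µM Fe(II), 100 µM ascorbate, 0.25 mM NAD⁺, 0.25 U/mL FDH; ΔRFU over 30 min.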
Each line names hits and unclear results; the compound was inactive in the other large screens. Unless noted, calls come from the whole dose curve; as a rule, active = well fitted curve in the direction sought with a large enough effect; inconclusive = small, poorly fitted or top-dose-only effect, or another doubt; inactive = no such curve, though single readings can be large; an effect the other way counts as inactive or inconclusive.

N#Cc1ccc(CN2CCn3c(nnc3C3CCCNC3)C2)cc1 (configuration not stated)	SNCA expr inhib inconclusive, KDM5B inh 20µM
CN1CCCC2(C1)CN(Cc1cccnc1)c1ccc(C(=O)Nc3ccc(F)cc3)cc12 (configuration not stated)	none
Cc1noc(C)c1-c1cc2c(cc(C)n2CCN(C)C)c(Nc2ccncn2)n1	KDM5B inh 32µM
O=C(N[C@H]1CCN2C(=O)c3cc(-c4cccs4)ccc3NC(=O)[C@H]12)C1CCCC1	KDM5B inh 40µM
O=C1c2cc(N3CCOCC3)nc(-c3ccc(F)cc3)c2CN1CC1CC1	KDM5B inh 40µM
Cc1cn2nc(C(=O)NCC(C)C)cc2c(N2CCCC2)n1	KDM5B inh 28µM
CNC(=O)c1cc(C)nc2onc(C3CCCN3C(=O)NC(C)C)c12 (configuration not stated)	none (no result: HEK293 viab, SNCA expr inhib, KDM5B inh)
O=C1CCN(Cc2ccncc2)CCCC(C(=O)N2CCN(c3ccccn3)CC2)CCN1 (configuration not stated)	KDM5B inh inconclusive
O=C(c1ccncc1)N1CC2CCC(C1)N2Cc1ccc(-c2cccs2)cc1	KDM5B inh 79.4µM
COc1ccc(-c2cc3c(cn2)CN(Cc2ccncc2)CCN3)cc1	KDM5B inh 35.5µM
CN(C)C(=O)N1CCCn2nc(CNC(=O)c3sccc3N)cc2C1	KDM5B inh 35µM
Cc1ccc(NC(=O)C2CC(=O)N(c3n[nH]c4cccc(F)c34)C2)nc1 (configuration not stated)	none
COc1ncccc1-c1cc2c(nc1OC)nc(CC1CC1)n2C	KDM5B inh inconclusive
O=C(O)CCC(=O)N[C@H]1CCN2C(=O)c3cc(-c4cccs4)ccc3NC(=O)[C@H]12	KDM5B inh 35µM
COc1ccc(NC(=O)CN2C(=O)COc3ccc(S(=O)(=O)Nc4ccccc4)cc32)cc1OC	HEK293 viab inconclusive
Fc1ccccc1OCc1nc2ccccc2n1C(F)F	none (no result: HEK293 viab, IP6K1 inhibitor, SNCA expr inhib)
Cc1cc(C)n(CC(=O)N[C@@H]2CN(Cc3ccccc3)C[C@H]2CN(C)C)c(=O)n1	KDM5B inh 8.91µM
COc1ccccc1-c1nc(C(=O)N2CCOCC2)n2ccccc12	KDM5B inh 89µM
CN1CCC2(CCC1=O)CN(C(=O)N1CCOCC1)CCN2C (configuration not stated)	none
NC(=O)C1CCN(c2cc(-c3noc([C@@H]4CCCN4Cc4ccc(Cl)cc4)n3)ccn2)CC1	KDM5B inh 32µM
O=C(Nc1ccc(Cl)cc1)c1nc2c(o1)CCN(Cc1ccccc1)CC2	KDM5B inh 32µM
CC(C)c1noc(-c2cccn3c(CNC(=O)c4cc5ccccc5[nH]4)nnc23)n1	KDM5B inh inconclusive
Cc1cc(C)cc(C(=O)NCc2nnc3c(-c4nc(C(C)C)no4)cccn23)c1	KDM5B inh 22.4µM
Cc1ccc(-c2ccc3nnc(CNC(=O)Cc4cccc(F)c4)n3n2)cc1	SNCA expr inhib inconclusive, KDM5B inh inconclusive
O=C(NCc1ccc(F)cc1)c1ccc2nnc(-c3ccoc3)n2c1	none (no result: KDM5B inh)
O=C(CCc1ncc(-c2c(F)cccc2F)o1)NCc1ccccc1	none (no result: HEK293 viab, IP6K1 inhibitor, SNCA expr inhib)
Cc1oc(C(O)c2ccccc2F)nc1C(=O)Nc1ccc(C(N)=O)cc1 (configuration not stated)	none
COc1ccc(-c2nc(C(C)C)nc3c2CCN(C(=O)c2cccc(Cl)c2)CC3)cc1	HEK293 viab inconclusive
CC1CCN(c2oc(COc3ccccc3F)nc2C#N)CC1	none (no result: HEK293 viab, IP6K1 inhibitor, SNCA expr inhib)
COC[C@@H]1CN(C(=O)c2occc2C)C[C@H]1c1ccccn1	none
NCCCN1C(=O)CC[C@H]2CN(C(=O)c3cnn4ccccc34)CC[C@H]21	SNCA expr inhib inconclusive, KDM5B inh 22µM
Cc1c(-c2ccccc2)[nH]c2c(CNC(=O)c3ccc(=O)n(C)n3)cc(Cl)cc12	HEK293 viab inconclusive
COc1ccc(-c2nc(C)nc3c2CN(C(=O)c2ccccn2)CC3)cc1	KDM5B inh 16µM
COc1ccc(-c2nc3c(c(-c4ccccc4)n2)CN(C(=O)c2ccc(F)cc2)CC3)cc1	HEK293 viab inconclusive
Cc1cc(-c2nc(-c3c(C)noc3C)cc3c2cc(C)n3CCN(C)C)ccn1	KDM5B inh 35µM
Cn1ncc(CN2CCc3nc(-c4ccc(F)cc4F)[nH]c3C2)c1C1CC1	KDM5B inh 25µM
O=C(Nc1ccc(F)cc1)c1ccc2c(c1)OCCN(C1CCC1)C2	KDM5B inh 32µM
COCCN(C)C[C@@H]1CN(C(=O)Cn2ncc3ccccc3c2=O)C[C@@H]1CO	none

High-throughput results (PubChem BioAssay)
